What all share (test): PBM; 200 nM protein, PBS
Conditions in all cases: dsDNA, one strand shown

Assay [1] has as its target HOXB9 (Homo sapiens, UniProt P17482 171-250, T197M).
Assay [2] concerns the target HOXA7 (Homo sapiens, UniProt P31268 116-202).
Assay [3] has as its target HOXB6 (Homo sapiens, UniProt P17509 132-218, K202E).
Assay [4] concerns the target HOXA2 (Homo sapiens, UniProt O43364 129-215, R185K).
A further assay deals with HOXC10 (Homo sapiens, UniProt Q9NYD6 254-340, K271E).
Assay [5] concerns the target HOXA2 (Homo sapiens, UniProt O43364 129-215, Y150S).
Assay [6] deals with HOXA7 (Homo sapiens, UniProt P31268 116-202, W177C).
Sequence of HOXA7 (Homo sapiens, UniProt P31268 116-202, W177C) (P31268 116-202 W177C): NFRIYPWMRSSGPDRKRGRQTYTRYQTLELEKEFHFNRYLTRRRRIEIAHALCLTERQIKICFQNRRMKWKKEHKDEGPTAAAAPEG
For assay [7], the target named is HOXA2 (Homo sapiens, UniProt O43364 129-215).
Sequence of HOXA2 (Homo sapiens, UniProt O43364 129-215) (O43364 129-215): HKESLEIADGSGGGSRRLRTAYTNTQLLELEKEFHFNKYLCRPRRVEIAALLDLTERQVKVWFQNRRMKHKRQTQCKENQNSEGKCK
Assay [8] concerns the target HOXB6 (Homo sapiens, UniProt P17509 132-218).
Another assay addresses T1, VENTX (Homo sapiens, UniProt O95231 78-163).
T1 sequence: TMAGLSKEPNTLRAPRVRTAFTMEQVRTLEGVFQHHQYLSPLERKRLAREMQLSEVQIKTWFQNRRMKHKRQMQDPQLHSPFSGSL

Assay [9] has as its target T2, PAX4 (Homo sapiens, UniProt O43316 9-242).
T2 sequence: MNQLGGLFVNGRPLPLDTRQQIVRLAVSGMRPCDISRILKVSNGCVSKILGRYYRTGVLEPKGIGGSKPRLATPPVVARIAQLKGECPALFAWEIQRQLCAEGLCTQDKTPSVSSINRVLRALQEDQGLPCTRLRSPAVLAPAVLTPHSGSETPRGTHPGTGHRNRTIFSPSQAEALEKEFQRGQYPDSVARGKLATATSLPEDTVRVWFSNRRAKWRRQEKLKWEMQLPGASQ

The target in the next assay is VAX1 (Homo sapiens, UniProt Q5SQQ9 86-172).
Sequence of VAX1 (Q5SQQ9 86-172): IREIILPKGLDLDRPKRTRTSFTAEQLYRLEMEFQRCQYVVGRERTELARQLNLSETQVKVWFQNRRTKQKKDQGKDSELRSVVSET
Assay [10] concerns the target T3, PAX4 (Homo sapiens, UniProt O43316 9-242, R227W).
T3 sequence: T2 sequence with R219W

Assay [11] deals with HOXC9 (Homo sapiens, UniProt P31274 178-260, K195R).
Sequence of HOXC9 (Homo sapiens, UniProt P31274 178-260, K195R) (P31274 178-260 K195R): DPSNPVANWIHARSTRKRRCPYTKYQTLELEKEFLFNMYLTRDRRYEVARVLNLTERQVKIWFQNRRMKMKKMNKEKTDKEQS
The target in assay [12] is HOXC9 (Homo sapiens, UniProt P31274 178-260).
Sequence of HOXC9 (Homo sapiens, UniProt P31274 178-260) (P31274 178-260): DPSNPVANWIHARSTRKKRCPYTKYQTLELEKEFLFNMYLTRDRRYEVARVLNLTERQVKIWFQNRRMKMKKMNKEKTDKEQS
The target in assay [13] is HOXC9 (Homo sapiens, UniProt P31274 178-260, R193K).
Sequence of HOXC9 (Homo sapiens, UniProt P31274 178-260, R193K) (P31274 178-260 R193K): as the sequence (P31274 178-260) above, with R16K counted along it
Assay [14] has as its target HOXB9 (Homo sapiens, UniProt P17482 171-250, R186Q).
The target of assay [15] is HOXC9 (Homo sapiens, UniProt P31274 178-260, R222W).
Sequence of HOXC9 (Homo sapiens, UniProt P31274 178-260, R222W) (P31274 178-260 R222W): as the sequence (P31274 178-260) above, with R45W counted along it
Assay [16] concerns the target HOXB9 (Homo sapiens, UniProt P17482 171-250).

8 sequences from PMC11006913 can be followed below.

Numbering of substitutions follows the chain as printed.

Sequence of HOXB6 (Homo sapiens, UniProt P17509 132-218) (P17509 132-218): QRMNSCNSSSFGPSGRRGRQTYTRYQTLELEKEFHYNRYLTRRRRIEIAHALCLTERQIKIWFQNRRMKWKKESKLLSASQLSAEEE
Sequence of HOXC10 (Q9NYD6 254-340 K271E): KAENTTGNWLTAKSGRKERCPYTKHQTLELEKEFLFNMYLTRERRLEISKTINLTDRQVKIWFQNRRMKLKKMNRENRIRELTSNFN
Sequence of HOXA7 (Homo sapiens, UniProt P31268 116-202) (P31268 116-202): as the sequence (P31268 116-202 W177C) above, with C62W counted along it
Sequence of HOXB9 (Homo sapiens, UniProt P17482 171-250, T197M) (P17482 171-250 T197M): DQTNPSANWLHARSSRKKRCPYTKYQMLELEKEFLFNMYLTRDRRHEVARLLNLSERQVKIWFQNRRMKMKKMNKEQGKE
Sequence of HOXB6 (Homo sapiens, UniProt P17509 132-218, K202E) (P17509 132-218 K202E): as the sequence (P17509 132-218) above, with K71E counted along it
Sequence of HOXA2 (Homo sapiens, UniProt O43364 129-215, R185K) (O43364 129-215 R185K): as the sequence (O43364 129-215) above, with R57K counted along it
Sequence of HOXA2 (Homo sapiens, UniProt O43364 129-215, Y150S) (O43364 129-215 Y150S): as the sequence (O43364 129-215) above, with Y22S counted along it
Sequence of HOXB9 (Homo sapiens, UniProt P17482 171-250, R186Q) (P17482 171-250 R186Q): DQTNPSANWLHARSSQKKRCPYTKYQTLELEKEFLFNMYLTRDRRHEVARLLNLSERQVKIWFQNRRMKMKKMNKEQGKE
Sequence of HOXB9 (Homo sapiens, UniProt P17482 171-250) (P17482 171-250): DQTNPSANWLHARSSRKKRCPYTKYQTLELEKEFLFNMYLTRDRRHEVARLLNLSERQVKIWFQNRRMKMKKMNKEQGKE

With TAATTGCA, the binding signal with HOXB9 [1] was 10.2 upbm affinity estimate (log intensity, higher = more binding, comparable within an allelic series); with HOXA7 [2] it was 11.6 upbm affinity estimate (log intensity, higher = more binding, comparable within an allelic series); with HOXB6 [3], 10 upbm affinity estimate (log intensity, higher = more binding, comparable within an allelic series); with HOXA2 [4], 13.4 upbm affinity estimate (log intensity, higher = more binding, comparable within an allelic series); in the assay with HOXC10 it was 11.8 upbm affinity estimate (log intensity, higher = more binding, comparable within an allelic series); with HOXA2 [5], 11 upbm affinity estimate (log intensity, higher = more binding, comparable within an allelic series). In addition, the binding signal with HOXA7 [6] was 8.79 upbm affinity estimate (log intensity, higher = more binding, comparable within an allelic series); with HOXA2 [7], 12.3 upbm affinity estimate (log intensity, higher = more binding, comparable within an allelic series); with HOXB6 [8], 12.1 upbm affinity estimate (log intensity, higher = more binding, comparable within an allelic series).

As to CAATTAGC, the binding signal with VENTX is 13.1 upbm affinity estimate (log intensity, higher = more binding, comparable within an allelic series); in the assay with HOXA7 [2], 11.3 upbm affinity estimate (log intensity, higher = more binding, comparable within an allelic series); in the assay with PAX4 [9], 12.2 upbm affinity estimate (log intensity, higher = more binding, comparable within an allelic series); with HOXA2 [4], 13.6 upbm affinity estimate (log intensity, higher = more binding, comparable within an allelic series); with VAX1, 13.5 upbm affinity estimate (log intensity, higher = more binding, comparable within an allelic series); with PAX4 [10] it was 10.8 upbm affinity estimate (log intensity, higher = more binding, comparable within an allelic series). Also, the binding signal was 10.7 upbm affinity estimate (log intensity, higher = more binding, comparable within an allelic series) with HOXA2 [5]; 8.77 upbm affinity estimate (log intensity, higher = more binding, comparable within an allelic series) in the assay with HOXA7 [6]; 12.6 upbm affinity estimate (log intensity, higher = more binding, comparable within an allelic series) in the assay with HOXA2 [7].

Consider TAATTAGA, for which the binding signal was 10.1 upbm affinity estimate (log intensity, higher = more binding, comparable within an allelic series) in the assay with HOXB9 [1]; 13 upbm affinity estimate (log intensity, higher = more binding, comparable within an allelic series) with VENTX; 11.5 upbm affinity estimate (log intensity, higher = more binding, comparable within an allelic series) with HOXA7 [2]; 12.8 upbm affinity estimate (log intensity, higher = more binding, comparable within an allelic series) in the assay with PAX4 [9]; 10 upbm affinity estimate (log intensity, higher = more binding, comparable within an allelic series) with HOXB6 [3]; 13.9 upbm affinity estimate (log intensity, higher = more binding, comparable within an allelic series) with HOXA2 [4]. Further, the binding signal is 11.8 upbm affinity estimate (log intensity, higher = more binding, comparable within an allelic series) with HOXC10; 13.8 upbm affinity estimate (log intensity, higher = more binding, comparable within an allelic series) with VAX1; 11.5 upbm affinity estimate (log intensity, higher = more binding, comparable within an allelic series) in the assay with PAX4 [10]; 11 upbm affinity estimate (log intensity, higher = more binding, comparable within an allelic series) with HOXA2 [5]; 8.87 upbm affinity estimate (log intensity, higher = more binding, comparable within an allelic series) with HOXA7 [6]; 13.1 upbm affinity estimate (log intensity, higher = more binding, comparable within an allelic series) with HOXA2 [7]. Further, the binding signal with HOXB6 [8] is 12 upbm affinity estimate (log intensity, higher = more binding, comparable within an allelic series).

In the case of CCAGGTCC, the binding signal with VENTX was 8.06 upbm affinity estimate (log intensity, higher = more binding, comparable within an allelic series); in the assay with HOXA2 [4], 10.3 upbm affinity estimate (log intensity, higher = more binding, comparable within an allelic series); with HOXA2 [5] it was 10.5 upbm affinity estimate (log intensity, higher = more binding, comparable within an allelic series); with HOXA2 [7], 7.25 upbm affinity estimate (log intensity, higher = more binding, comparable within an allelic series).

On to CTAATTAC, for which the binding signal is 10.1 upbm affinity estimate (log intensity, higher = more binding, comparable within an allelic series) with HOXB9 [1]; 13.2 upbm affinity estimate (log intensity, higher = more binding, comparable within an allelic series) with VENTX; 11.9 upbm affinity estimate (log intensity, higher = more binding, comparable within an allelic series) with HOXA7 [2]; 12.5 upbm affinity estimate (log intensity, higher = more binding, comparable within an allelic series) in the assay with PAX4 [9]; 10 upbm affinity estimate (log intensity, higher = more binding, comparable within an allelic series) in the assay with HOXB6 [3]; 14 upbm affinity estimate (log intensity, higher = more binding, comparable within an allelic series) with HOXA2 [4]. Also, the binding signal with HOXC10 is 12 upbm affinity estimate (log intensity, higher = more binding, comparable within an allelic series); with VAX1, 14 upbm affinity estimate (log intensity, higher = more binding, comparable within an allelic series); with PAX4 [10], 11.1 upbm affinity estimate (log intensity, higher = more binding, comparable within an allelic series); with HOXA2 [5], 10.9 upbm affinity estimate (log intensity, higher = more binding, comparable within an allelic series); in the assay with HOXA7 [6], 8.84 upbm affinity estimate (log intensity, higher = more binding, comparable within an allelic series); with HOXA2 [7] it was 13.4 upbm affinity estimate (log intensity, higher = more binding, comparable within an allelic series). Besides, the binding signal with HOXB6 [8] was 12.3 upbm affinity estimate (log intensity, higher = more binding, comparable within an allelic series).

CAATTAAC: the binding signal is 9.98 upbm affinity estimate (log intensity, higher = more binding, comparable within an allelic series) in the assay with HOXB9 [1]; 12.5 upbm affinity estimate (log intensity, higher = more binding, comparable within an allelic series) with HOXC9 [11]; 12.8 upbm affinity estimate (log intensity, higher = more binding, comparable within an allelic series) with VENTX; 11.5 upbm affinity estimate (log intensity, higher = more binding, comparable within an allelic series) with HOXA7 [2]; 12.1 upbm affinity estimate (log intensity, higher = more binding, comparable within an allelic series) with PAX4 [9]; 9.99 upbm affinity estimate (log intensity, higher = more binding, comparable within an allelic series) in the assay with HOXB6 [3]. The binding signal with HOXC9 [12] was 12.6 upbm affinity estimate (log intensity, higher = more binding, comparable within an allelic series); in the assay with HOXC9 [13], 12.5 upbm affinity estimate (log intensity, higher = more binding, comparable within an allelic series); with HOXA2 [4] it was 13.3 upbm affinity estimate (log intensity, higher = more binding, comparable within an allelic series); with HOXC10 it was 11.8 upbm affinity estimate (log intensity, higher = more binding, comparable within an allelic series); with VAX1 it was 13 upbm affinity estimate (log intensity, higher = more binding, comparable within an allelic series); in the assay with HOXB9 [14], 11.4 upbm affinity estimate (log intensity, higher = more binding, comparable within an allelic series). Also, the binding signal with HOXC9 [15] is 10.9 upbm affinity estimate (log intensity, higher = more binding, comparable within an allelic series); with PAX4 [10] it was 10.8 upbm affinity estimate (log intensity, higher = more binding, comparable within an allelic series); in the assay with HOXA2 [5] it was 10.8 upbm affinity estimate (log intensity, higher = more binding, comparable within an allelic series); with HOXA7 [6] it was 8.75 upbm affinity estimate (log intensity, higher = more binding, comparable within an allelic series); with HOXA2 [7], 12.3 upbm affinity estimate (log intensity, higher = more binding, comparable within an allelic series); with HOXB6 [8] it was 12 upbm affinity estimate (log intensity, higher = more binding, comparable within an allelic series).

In the case of AATTAGTC, the binding signal was 12.2 upbm affinity estimate (log intensity, higher = more binding, comparable within an allelic series) with PAX4 [9] and 10.9 upbm affinity estimate (log intensity, higher = more binding, comparable within an allelic series) in the assay with PAX4 [10].

Consider GGCAATTA, for which the binding signal with HOXB9 [1] is 10.2 upbm affinity estimate (log intensity, higher = more binding, comparable within an allelic series); with HOXC9 [11], 12.6 upbm affinity estimate (log intensity, higher = more binding, comparable within an allelic series); with VENTX, 12.5 upbm affinity estimate (log intensity, higher = more binding, comparable within an allelic series); with HOXA7 [2], 11.7 upbm affinity estimate (log intensity, higher = more binding, comparable within an allelic series); with HOXB6 [3] it was 9.93 upbm affinity estimate (log intensity, higher = more binding, comparable within an allelic series); with HOXB9 [16], 11.8 upbm affinity estimate (log intensity, higher = more binding, comparable within an allelic series). Besides, the binding signal with HOXC9 [13] was 12.5 upbm affinity estimate (log intensity, higher = more binding, comparable within an allelic series); in the assay with HOXA2 [4] it was 13.3 upbm affinity estimate (log intensity, higher = more binding, comparable within an allelic series); in the assay with HOXC10, 12 upbm affinity estimate (log intensity, higher = more binding, comparable within an allelic series); with VAX1, 12.9 upbm affinity estimate (log intensity, higher = more binding, comparable within an allelic series); with HOXB9 [14], 11.5 upbm affinity estimate (log intensity, higher = more binding, comparable within an allelic series); with HOXA2 [5], 10.8 upbm affinity estimate (log intensity, higher = more binding, comparable within an allelic series). For the same sequence, the binding signal is 8.77 upbm affinity estimate (log intensity, higher = more binding, comparable within an allelic series) with HOXA7 [6]; 12.5 upbm affinity estimate (log intensity, higher = more binding, comparable within an allelic series) with HOXA2 [7]; 12.2 upbm affinity estimate (log intensity, higher = more binding, comparable within an allelic series) with HOXB6 [8].
